12-hLO inh – 12-hLO (ALOX12) enzyme inhibition | Potency, µM (series often up to 57.1 µM), inactives show top-dose activity change, negative = inhibition, hits mostly inhibitors | purified 12-hLO, xylenol orange hydroperoxide absorbance | 150,000 tested, 0.12% active; active = well fitted inhibition curve with a large enough effect; inconclusive = small, poorly fitted or top-dose-only effect; note: potency is the fitted concentration of half-maximal effect; nearly all actives have a fitted effect of over 55% in size
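Hydroperoxide formation by human 12-lipoxygenase from 40 uM arachidonic acid was followed colorimetrically via ferric-xylenol orange complex, using the 573/405 nm absorbance ratio. Enzyme concentration was 150 nM, with 30 min reaction at room temperature.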
ALDH1A1 inh – ALDH1A1 (human) enzyme inhibition. Potency, µM (top dose mostly 75.3 µM), for the others: top-dose activity, negative = inhibition, hits mostly inhibitors. AID 1030. P00352. 220,000 tested, 7.3% active. Purified ALDH1A1, NADH fluorescence, propionaldehyde substrate;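 note: potency is the fitted concentration of half-maximal effect; plate controls were no enzyme wells and a reference inhibitor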
Target sequence (P00352 whole entry, looked up): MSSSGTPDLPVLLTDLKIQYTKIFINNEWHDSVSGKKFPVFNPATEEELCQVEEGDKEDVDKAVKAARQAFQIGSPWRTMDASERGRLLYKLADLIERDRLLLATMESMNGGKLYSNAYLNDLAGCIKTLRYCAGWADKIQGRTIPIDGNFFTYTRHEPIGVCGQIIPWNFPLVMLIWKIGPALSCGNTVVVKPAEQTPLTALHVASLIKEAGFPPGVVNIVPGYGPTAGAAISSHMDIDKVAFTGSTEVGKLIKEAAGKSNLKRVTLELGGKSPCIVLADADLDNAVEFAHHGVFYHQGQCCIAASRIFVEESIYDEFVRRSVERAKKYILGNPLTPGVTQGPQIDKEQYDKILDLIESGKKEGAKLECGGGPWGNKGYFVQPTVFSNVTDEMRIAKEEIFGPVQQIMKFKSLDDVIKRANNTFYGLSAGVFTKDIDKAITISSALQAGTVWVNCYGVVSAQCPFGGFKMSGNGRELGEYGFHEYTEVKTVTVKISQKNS
PNC inhibitor – inhibitors of perinucleolar compartment assembly; AID 2417; PC3M PTB-GFP, PNC prevalence imaging, 16 h; hits give low values; activity change (PNC), negative = inhibition, % at 10 µM; 140,000 tested, 3.1% active;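 active = readout at or below -70, meaning at least 70% loss of cells showing the perinucleolar compartment, a nuclear body marking cancer cells; inconclusive = readout between -30 and a set limit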;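 note: plate controls were DMSO wells for no effect and camptothecin positive control wells for full effect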
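Read-out is percentage of cells bearing a perinucleolar compartment, from automated 20x imaging of fixed, Hoechst-stained PC3M PTB-GFP cells. Cells were seeded 4 h, then exposed 16 h to compound (23 nl of library stock) in duplicate plates.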
HPGD inh – blocks human HPGD enzyme activity; P15428; purified HPGD, NADH fluorescence kinetic, PGE2 substrate; Potency, µM, without a hit: at the top dose activity change, negative = inhibition, hits mostly inhibitors; 150,000 tested, 4.3% active; AID 894; note: potency is the fitted concentration of half-maximal effect
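20 nM HPGD preincubated 15 min at room temperature with compound in 50 mM Tris-HCl pH 8, 0.01% Tween 20. Started with 1 mM NAD+ and 30 uM prostaglandin E2; NADH fluorescence (360/450 nm) read 5 times over 30-s intervals, last minus first.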
LMNA splice mod – changes lamin A minigene splicing in HeLa cells; HeLa LMNA splicing GFP/RFP minigene ratio, 48 h; Potency, µM (highest dose often 46.1 µM), without a hit: at the highest dose ratio change, negative = inhibition, hits mostly inhibitors; 200,000 tested, 0.01% active; active = well fitted inhibition curve with a large enough effect in the signal ratio, with a control signal flat, not every such curve was filed as active; inconclusive = small, poorly fitted or top-dose-only effect, or effect the other way, or a change in a side signal; the % refers to the signal ratio; note: potency is the fitted concentration of half-maximal effect
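S3 HeLa stable clones carrying a lamin A-EGFP splicing minigene plus DsRed2 were seeded at 600 cells/well in Opti-MEM with 2% FBS, pin-dosed and incubated 48 h at 37°C. Acumen cytometry (488 nm) gave the GFP/RFP total-intensity ratio.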
* hit, by the source's call; ? = inconclusive; . = no result shown; [ ] = another dose, or the depositor's remark. An excerpt weighted towards active compounds, which were near 10% of everything screened. Unless noted, calls come from the whole dose curve; as a rule, active = well fitted inhibition curve with a large enough effect (not every such curve was filed as active); inconclusive = small, poorly fitted or top-dose-only effect, or another doubt; inactive = no such curve, though single readings can be large or run the other way. Unless noted, % is set by controls: 0 for no effect and ±100 for the full control effect.

SMILES | 12-hLO inh | ALDH1A1 inh | PNC inhibitor | HPGD inh | LMNA splice mod
Nc1ccc(CSc2ccc(Cl)cc2)cc1 | . | ? | . | . | 16%[46 µM]
CC(NC(=O)/C=C/c1ccco1)c1nc2ccccc2n1Cc1cccc(Cl)c1 (configuration not stated) | 0% | 14µM* | 6 | 2% | -7%
CC1CCCCN1CCCNC(=O)c1ccc(Cc2nc3ccccc3[nH]2)cc1 (configuration not stated) | 1% | 4% | . | -2% | .
CCCCC(=O)NCCc1c(Cc2ccccc2)[nH]c2ccccc12 | -6% | ? | . | 16µM* | .
CCCCc1nn2c(=O)cc(COC(=O)C(C)Oc3ccccc3)nc2s1 (configuration not stated) | . | . | . | . | 30%[46 µM]
CC1CCN(c2c(NCc3ccc(C(=O)NCc4ccco4)cc3)c(=O)c2=O)CC1 | -1% | 2% | 55 | 11µM* | -5%
COC(=O)c1cc(C#N)c(SCc2ccccc2)nc1C | -1% | ? | ? | -29% | 16%
Cc1ccc(CNC(=O)CSc2nc3ccsc3c(=O)n2Cc2ccccn2)cc1 | . | ? | . | . | 10%[46 µM]
CCOC(=O)c1cc(CC)sc1/N=C/C1=C(O)CC(C)(C)CC1=O | -2% | 11µM* | 4 | -20% | ?
CCn1c(C(C#N)/C(=N\S(=O)(=O)c2cccs2)c2ccccc2)nc2ccccc21 (configuration not stated) | 0% | 10µM* | 10 | -7% | 5%
O=C(NC(=S)Nc1ccc(N2CCOCC2)cc1)c1cncc(Br)c1 | -2% | ? | 23 | 18µM* | 19%
Cc1ccc(NC(=O)COC(=O)C2CC2(Cl)Cl)cc1C (configuration not stated) | . | 20µM* | . | . | .
CCC(CC)C(=O)N1c2ccc(F)cc2CCC1C (configuration not stated) | -2% | -4% | 16 | -3% | 8%
CCOC(=O)c1[nH]c(C)c(CCC(=O)Nc2ccccc2OCC)c1C | . | . | . | . | 7%[46 µM]
CCOC(=O)C1CCCN(C(=O)c2cnn3c(C(F)(F)F)cc(-c4ccccc4)nc23)C1 (configuration not stated) | -6% | ? | 5 | 25µM* | -2%
O=C1c2ccccc2C(=O)c2c(NC3CCCCC3)ccc(Nc3ccc(S(=O)(=O)O)cc3)c21 | -13%[11.4 µM] | 2%[13.5 µM] | . | -17% | .
O=c1c(O)c(-c2ccccc2)oc2cc(O)cc(O)c12 | 2% | -2% | . | -28% | .
CC(/C=C1\SC(=S)N(CCCC(=O)Nc2ccc(C(=O)O)c(O)c2)C1=O)=C\c1ccccc1 | -24% | 6.3µM* | -14 | ? | 0%
CC1CCc2sc(C(=O)OCC(=O)NCc3ccccc3)cc2C1 (configuration not stated) | -1% | 4% | -94* | . | ?
Cc1nc2ccccn2c1C(=O)N/N=C/c1ccccc1[N+](=O)[O-] | -3% | -43% | 2 | -7% | -12%
Cc1nc(SCC(=O)Nc2ccnc3ccccc23)n[nH]1 | 5% | 18µM* | 6 | -10% | -4%
O=[N+]([O-])c1cccc(C(=S)N2CCN(c3ccc(F)cc3)CC2)c1 | . | 22µM* | . | . | -11%[46 µM]
CC1=NN(c2ccccc2)C(=O)C1N=Nc1ccccc1 (configuration not stated) | -3% | 19% | -9 | -1% | ?
Cc1ccc(C(NC(=O)N2CCCCC2)=C(Cl)Cl)cc1F | 0% | 0.11µM* | -6 | -14% | ?
O=C(O)c1cc(-c2ccc(/C=N/Nc3ccc(Cl)cc3)o2)ccc1Cl | ? | ? | 74 | ? | 17%
Cc1ccc(C)c(-n2c(N)c(C(N)=O)sc2=S)c1 | -5% | -4% | ? | ? | 6%
Cc1ccc(Cl)cc1N1CCN(S(=O)(=O)c2ccc3c(c2)CCCN3C(=O)C2CCC2)CC1 | . | . | . | . | 4%[46 µM]
Cn1c(-c2ccc3c(c2)OCO3)cnc1NCc1ccccc1Cl | . | ? | . | . | -12%[46 µM]

High-throughput results from PubChem BioAssay.
